In PubChem BioAssay AID1224817 (Yan Lab, Georgia Cancer Center, Augusta University, 2016) one finds log2 luciferase activity ratio data, which are given here for 61 compounds.

Molecules are shown by their SMILES. Values joined by “and” are separate entries in the source; they are usually repeats but may differ in a detail not shown here. Equal entries are not always repeated. Screen size: about 2,000 compounds; about 25 (1%) were called active. For the sample, actives were picked, then their nearest neighbours and some compounds at random. Unmarked numbers belong to inactive results.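 Rule for the calls: active = log2 luciferase ratio at or below -0.5849, meaning signal at two thirds of solvent-only control or lower; inactive = the rest.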

This test is described as follows: inhibitors of EIF4E gene expression, primary screen, cell-based, HT1080, luciferase reporter (AID 1224817).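 Note: luciferase reports endogenous eIF4E expression since it is co-expressed from the native EIF4E locus.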 As to conditions: HT1080 EIF4E-luc2 knock-in reporter, 16 h, at 2.5 µM, hits give low values.
As to `CC(=O)NC1CONC1=O` (stereo unspecified), the log2 luciferase activity ratio was -0.303.

For `CC(C)Cn1cnc2c(SCc3ccc(Cl)cc3Cl)nc(N)nc21`, the log2 luciferase activity ratio is 0.484.

Consider `OC(Cc1ccccc1)(Cc1ccccc1)c1ccccc1`, for which the log2 luciferase activity ratio is -0.0177.

Consider `NCC(=O)Nc1ccccc1`, for which the log2 luciferase activity ratio is -0.679 (active).

Consider `CCCCN(c1ccccc1)c1ncnc2c1cnn2C`, for which the log2 luciferase activity ratio is -0.0702.

For the compound `O=C(O)/C=C\C(=O)Nc1ccccn1`, the log2 luciferase activity ratio was 0.0837.

As to `O=C(O)/C(=C\c1ccc(O)cc1)c1cccc2ccccc12`, the log2 luciferase activity ratio was -0.199.

For the compound `Cc1ccc(C2(C)CC/C(=N/N=C3/CCC(C)(c4ccc(C)c(C)c4)c4cc(C)c(C)cc43)c3cc(C)c(C)cc32)cc1C` (stereo unspecified), the log2 luciferase activity ratio was 0.135.

As to `O=C(CSc1nc2ccccc2s1)c1sc2sc3ccccc3[n+]2c1[O-]`, the log2 luciferase activity ratio was 0.244.

For the compound `Cc1nn(-c2ccc(S(=O)(=O)[O-])cc2)c([O-])c1N=[N+](C)c1ccc(-c2ccc(N=Nc3ccc4c(S(=O)(=O)[O-])cc(S(=O)(=O)[O-])c(N)c4c3[O-])c([O-])c2)cc1[O-].[Cu+2].[Cu+2].[Na+]`, the log2 luciferase activity ratio was 0.162.

Regarding `NC(N)=NC(N)=Nc1ccc(S(N)(=O)=O)cc1`, the log2 luciferase activity ratio is -0.0076.

Regarding `CC12CCC3c4ccc(O)cc4CCC3C1C/C(=N\O)C2O` (stereo unspecified), the log2 luciferase activity ratio was -0.14.

Take `Nc1nc(Cl)cc(NCCO)n1`: the log2 luciferase activity ratio is -0.615 (active).

Regarding `C[N+]1(CCC(=O)c2ccccc2)CCC2CCC(C2)C1` (stereo unspecified), the log2 luciferase activity ratio is 0.0296.

With `CC1/C=C/C=C/CC/C=C/C=C/C=C/C=C/C(OC2OC(C)C(O)C(N)C2O)CC2OC(CC(O)C(O)CCC(O)CC(O)CC(O)CC(=O)OC(C)C(C)C1O)CC(O)C2C(=O)O` (stereo unspecified), the log2 luciferase activity ratio was -0.0951 and -0.0559.

On to `O=C(O)CC(Sc1ccccc1)c1ccccc1` (stereo unspecified), for which the log2 luciferase activity ratio is 0.113.

Consider `CC(=O)Nc1ccc(-c2cc(C(=O)O)c3cc4ccccc4cc3n2)cc1`, for which the log2 luciferase activity ratio is 0.356.

For the compound `Fc1cccc(Cl)c1/C=N\N=C1c2ccccc2-c2ccccc21`, the log2 luciferase activity ratio was -0.123.

On to `COc1cc2c(cc1OC)C(CCN)=NCC2`, for which the log2 luciferase activity ratio is -0.216.

For the compound `O=C(O)c1nnsc1-c1csnn1`, the log2 luciferase activity ratio was -0.0043.

For the compound `N[C@H](C(=O)O)[C@H]1ON=C(Cl)[C@@H]1O`, the log2 luciferase activity ratio is -0.333.

On to `CC1=CC(C2/C(=N/O)C=C(C)CC2(C)C)C(O)C(C)(C)C1` (stereo unspecified), for which the log2 luciferase activity ratio is -0.118.

With `CNC1C(OC2C(OC3C(O)C(O)C(N=C(N)N)C(O)C3N=C(N)N)OC(C)C2(O)/C=N/NC(N)=S)OC(CO)C(O)C1O` (stereo unspecified), the log2 luciferase activity ratio is -0.0125.

Turning to `CCCCSCc1nc2nc(Cl)c(Cl)nc2[nH]1`, the log2 luciferase activity ratio was -0.0768.

As for `O=C(O)[C@@H]1[C@H](C(=O)O)[C@H](C(=O)O)C[C@@H]1C(=O)O`, the log2 luciferase activity ratio was -0.306.

As for `NNC(=O)C(O)C(O)C(=O)NN` (stereo unspecified), the log2 luciferase activity ratio was 0.225.

On to `O=C(O)C(O)C(O)C(O)C(=O)CO` (stereo unspecified), for which the log2 luciferase activity ratio is -0.272.

Consider `O=S1(=O)C(c2ccccc2)C(N2CCCCC2)C1C1CC2c3ccccc3C1c1ccccc12` (stereo unspecified), for which the log2 luciferase activity ratio is 0.456.

On to `C[C@@H]1C[C@H]2[C@@H]3CCC4=CC(=O)C=C[C@]4(C)[C@@]3(Cl)[C@@H](Cl)C[C@]2(C)[C@@]1(O)C(=O)COP(=O)(O)O`, for which the log2 luciferase activity ratio was 0.28.

Consider `Clc1ccc2c(NCCNC3CCCCC3)ccnc2c1`, for which the log2 luciferase activity ratio was -0.0725.

For the compound `OCC1OC(n2cnc3c(/C=C(/O)c4ccccc4)ncnc32)C(O)C1O` (stereo unspecified), the log2 luciferase activity ratio is 1.58.

On to `Cc1ncc(CSC(=N)N)n1Cc1ccccc1`, for which the log2 luciferase activity ratio is 0.207.

With `CN(CCO)Cc1ncccc1O`, the log2 luciferase activity ratio is -0.625 (active).

Take `COC1/C=C\C=C(/C)C(=O)NC2=CC(=O)C(N)=C(CC(C)CC(OC)C(O)C(C)C=C(C)C1OC(N)=O)C2=O` (stereo unspecified): the log2 luciferase activity ratio is -1.05 (active).

As to `CN(C)CCC(=O)[C@@]1(O)CC[C@H]2[C@@H]3CC=C4C[C@@H](O)CC[C@]4(C)[C@H]3CC[C@@]21C`, the log2 luciferase activity ratio was 0.263.

For the compound `Cc1cc2ccccc2c[n+]1CC(O)C[n+]1cc2ccccc2cc1C`, the log2 luciferase activity ratio is -0.0398.

Turning to `N#CC[N+]1(Cc2ccccn2)CCCC1`, the log2 luciferase activity ratio was -0.0477.

Regarding `Cc1cc(=O)oc2c(OS(C)(=O)=O)c(OS(C)(=O)=O)ccc12`, the log2 luciferase activity ratio is 0.0541.

With `NC(Cc1nn[nH]n1)C(=O)O` (stereo unspecified), the log2 luciferase activity ratio is -0.174.

As to `CN(C)Cc1cc(C(=O)O)cc(CN(C)C)c1O`, the log2 luciferase activity ratio was -0.293.

Consider `Cc1c(-c2nc(N)nc(C3CC3)c2C)nc(N)nc1C1CC1`, for which the log2 luciferase activity ratio was -0.199.

Regarding `C/C=C/c1cc2c(c(=O)o1)C(=O)[C@@H](O)[C@H](C)O2`, the log2 luciferase activity ratio is 0.166.

Turning to `O=C(O)CNC(=O)c1ccccc1O`, the log2 luciferase activity ratio was 0.226.

On to `Cc1ccccc1C(=N)c1ccccc1Cc1cccc2ccccc12`, for which the log2 luciferase activity ratio was 0.0556.

`O=C(O)c1ccc(NS(=O)(=O)Cc2ccccc2)cc1`: the log2 luciferase activity ratio is 0.0192.

As for `NCC(=O)C(O)C(O)C(O)CO` (stereo unspecified), the log2 luciferase activity ratio is 0.229.

For `CC1CCCC(CC(=O)O)(CC(=O)O)C1` (stereo unspecified), the log2 luciferase activity ratio was 0.274.

In the case of `CC[C@@H]1CN(C)[C@H]2Cc3c([nH]c4ccccc34)C(=O)C[C@H]1C2C(=O)OC` (stereo partly specified), the log2 luciferase activity ratio is -0.243.

On to `O=C(O)C1Cc2c([nH]c3ccccc23)C(CCCCO)N1` (stereo unspecified), for which the log2 luciferase activity ratio is -0.0145.

With `O=C(O)C1OC1C(=O)O` (stereo unspecified), the log2 luciferase activity ratio was -0.131.

As to `NC(Cc1c[nH]c2ccc([N+](=O)[O-])cc12)C(=O)O` (stereo unspecified), the log2 luciferase activity ratio was 0.208.

With `Cn1cnc([N+](=O)[O-])c1Sc1nc(N)nc2c1ncn2C1CC(O)C(CO)O1` (stereo unspecified), the log2 luciferase activity ratio is -0.645 (active).

In the case of `CN(C)CCCN=c1c2ccccc2n(C)c2[nH]c(=O)n(C)c(=O)c12`, the log2 luciferase activity ratio was -0.0932.

As to `CN(C)CCCNc1cc(O)c2c(c1O)C(=O)c1ccccc1C2=O`, the log2 luciferase activity ratio is 1.39.

`O=[N+]([O-])c1nccn1CC(O)CN1CCCCC1` (stereo unspecified): the log2 luciferase activity ratio was 0.364.

`Cc1c2ccccc2c(CSC(=N)N)c2ccccc12`: the log2 luciferase activity ratio is -2.19 (active).

On to `CN1CCN(c2nc3c(c(=O)n(C)c(=O)n3C)n2C)CC1`, for which the log2 luciferase activity ratio is -0.0962.

As for `Nc1nc2c(c(=O)[nH]1)NC(CCNc1ccc(C(=O)O)cc1)CN2` (stereo unspecified), the log2 luciferase activity ratio is -0.0715.

Turning to `CC(C)(C)c1ccc(CN2CCN(C(c3ccccc3)c3ccc(Cl)cc3)CC2)cc1` (stereo unspecified), the log2 luciferase activity ratio is -0.0054.

In the case of `Oc1c(Cl)cc(C(c2cc(Cl)c(O)c(Cl)c2)C(c2cc(Cl)c(O)c(Cl)c2)c2cc(Cl)c(O)c(Cl)c2)cc1Cl`, the log2 luciferase activity ratio is -0.198.

As for `COc1ccc2nc3cc(Cl)ccc3c(Nc3ccc(O)c(CN4CCN(C)CC4)c3)c2c1`, the log2 luciferase activity ratio was 0.0343.
